# Test results as given in the supplement of paper PMC6555819.
# Assays:
# Assay in all cases: PBM binding z-score (relative to random genomic background probes); higher = stronger binding; sequences stand for … in GC…GCGATTGACAGCGTAGAATGAAGG
# [1] = system: FXR:RXRa (NR concentration 270 nM, RXRa partner concentration 90 nM)
# How it was run: (§1)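 Each nuclear receptor dimer, without ligand, was incubated for 1 h on custom Agilent 4×180K protein-binding microarrays. Binding was detected with antibodies against each partner (one per run), and scanned fluorescence was regression-normalized. The binding z-scores are referenced to random human genomic background probes.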
# [2] = system: LXRa:RXRa (NR concentration 270 nM, RXRa partner concentration 90 nM)
# How it was run: as §1
# [3] = system: LXRa homodimer (NR concentration 270 nM)
# How it was run: as §1
# [4] = system: LXRb:RXRa (NR concentration 270 nM, RXRa partner concentration 90 nM)
# How it was run: as §1
# [5] = system: LXRb homodimer (NR concentration 270 nM)
# How it was run: as §1
# [6] = system: PPARa:RXRa (NR concentration 270 nM, RXRa partner concentration 90 nM)
# How it was run: as §1
# [7] = system: PPARg:RXRa (NR concentration 180 nM, RXRa partner concentration 90 nM)
# How it was run: as §1
# [8] = system: PPARg:RXRa 270nM:90nM, anti-RXR (NR concentration 270 nM, RXRa partner concentration 90 nM)
# How it was run: as §1
# [9] = system: PPARg:RXRa 30nM:10nM, anti-RXR (NR concentration 30 nM, RXRa partner concentration 10 nM)
# How it was run: as §1
# [10] = system: PPARg:RXRa 90nM:30nM, anti-RXR (NR concentration 90 nM, RXRa partner concentration 30 nM)
# How it was run: as §1
# [11] = system: PPARg:RXRa DBDmut IVT, anti-RXR (DBD mutation: RXRa K156A/R161A, NR concentration 270 nM, RXRa partner concentration 90 nM)
# How it was run: as §1
# [12] = system: PPARg:RXRa IVT, anti-PPARg (NR concentration 270 nM, RXRa partner concentration 90 nM)
# How it was run: as §1
# [13] = system: PPARg DBDmut:RXRa IVT, anti-PPARg (DBD mutation: PPARg1 K132A/R137A, NR concentration 270 nM, RXRa partner concentration 90 nM)
# How it was run: as §1
# [14] = system: PPARg DBDmut IVT, anti-PPARg (DBD mutation: PPARg1 K132A/R137A, NR concentration 270 nM)
# How it was run: as §1
# [15] = system: PPARg homodimer (NR concentration 180 nM)
# How it was run: as §1
# [16] = system: PXR:RXRa (NR concentration 270 nM, RXRa partner concentration 90 nM)
# How it was run: as §1
# [17] = system: PXR homodimer (NR concentration 270 nM)
# How it was run: as §1
# [18] = system: RARa:RXR (NR concentration 270 nM, RXRa partner concentration 90 nM)
# How it was run: as §1
# [19] = system: RARa homodimer (NR concentration 270 nM)
# How it was run: as §1
# [20] = system: RARb:RXRa (NR concentration 270 nM, RXRa partner concentration 90 nM)
# How it was run: as §1
Sequence,PBM binding z-score [1],PBM binding z-score [2],PBM binding z-score [3],PBM binding z-score [4],PBM binding z-score [5],PBM binding z-score [6],PBM binding z-score [7],PBM binding z-score [8],PBM binding z-score [9],PBM binding z-score [10],PBM binding z-score [11],PBM binding z-score [12],PBM binding z-score [13],PBM binding z-score [14],PBM binding z-score [15],PBM binding z-score [16],PBM binding z-score [17],PBM binding z-score [18],PBM binding z-score [19],PBM binding z-score [20]
GCGACTGGAGCAAAGCAGGTTACCATAAGGTTGG,-0.343,-0.594,-0.842,-0.498,-1.26,0.27,0.477,-0.112,-0.43,-0.311,1.03,0.463,-1.39,-1.59,0.00968,-0.101,-0.667,0.372,-0.65,-0.192
CCGACTGGAGCAGAAAGGTTACCATACCATCCGG,0.42,0.894,-0.0298,0.813,-0.611,1.77,1.61,2.5,0.683,2.24,0.54,0.511,-0.716,-0.66,0.708,1.02,-0.102,2.11,-0.788,1.52
CCGACTGGGGCACAAAGGTTACCATACCATCCGG,0.682,0.574,0.127,1.44,-1.09,3.24,4.16,5.34,2.72,5.14,3.32,4.48,-0.0878,-1.02,0.929,1.58,0.126,2.57,0.061,2.31
ATCTCTAGGTAAGACTCCGTTCAGTGAAGAACGC,0.49,0.425,0.698,0.0873,0.894,-0.00199,0.087,0.169,0.111,0.441,2.22,1.25,0.571,0.804,1.16,0.0673,0.0511,0.105,0.882,0.229
TCTATTAGATGAAGGGCAACCGACGAGTCCGTTT,0.734,0.81,-0.159,0.733,0.205,0.841,0.575,2.01,3.7,2.93,2.54,0.861,0.95,0.278,0.308,0.796,1.11,0.642,0.636,1.47
TCTCCTAGGTCAGTTGGTCAGCTAACGAGCTGCC,1.57,1.17,0.111,1.26,1.43,1.89,0.491,2.47,2.9,2.75,2.85,3.32,1.43,0.66,1.05,0.732,-0.3,0.918,0.238,3.52
GTACCATGGTGAATAGGTCGTTGATGAGTAGGCG,-0.238,0.114,-0.331,-0.0798,-0.524,0.641,0.623,0.293,-0.175,0.119,0.107,0.275,-0.162,0.3,0.352,0.151,-0.347,0.29,-0.148,0.41
CCTAGCAGGCCAATCTGGTTCACTCAAGGCTTGA,-0.121,0.131,-0.596,-0.16,-0.887,0.0157,-0.419,-0.488,-0.776,-0.865,1.85,0.21,-1.28,-0.685,-0.281,0.784,-0.545,0.161,-0.882,0.201
CCACACAGGTGAAAGGTAACTCAGTCTGGTACGC,1.02,1.03,0.186,1.15,-0.0183,3.42,5.45,5.54,3.68,5.21,2.15,3.2,0.0609,0.1,1.3,1.22,0.292,1.76,0.461,1.38
CCTAGCAGGCCAATTTGGGTCACTCAAGGCTTGA,1.3,1.3,-0.0886,1.16,-1.16,2.37,0.558,0.917,-0.434,0.671,2.7,2.91,-1.03,-1.39,0.323,1.12,-0.236,1.52,-0.55,1.29
TCGAGTAGCTTACCAATGGGGCATTCAGCTTTCT,-0.38,-0.514,-0.884,0.00146,-1.08,-0.152,-0.423,-0.0428,0.616,0.411,1.07,-0.175,-1.01,-0.741,-0.629,-0.456,-1.19,-0.333,-1.4,-0.426
CAAACTAGGTCACCGGAAGTTCAAAGTCCGCATG,5.16,5.88,4.93,4.26,1.06,5.9,9.18,7.54,5.95,7.54,8.47,9.21,5.32,4.81,7.04,6.19,6.26,5.86,1.72,4.85
AGAACGAGGGCACGCTGAGTTGATGGCAGAGTAG,0.805,0.828,-0.81,0.0668,-1.05,2.22,2.22,1.63,0.228,1.27,4.26,3.81,0.605,-0.669,0.179,1.13,-0.226,0.999,-0.371,2.38
CCTGCTAGGTCCATGGTCAGCTAAAGCAGCTCGC,-0.648,-0.658,-0.744,-0.958,-0.563,-0.447,-0.772,-0.287,-1.2,-0.648,-0.414,-0.603,-1.47,-1.26,-0.704,-0.449,-1,-0.64,-1.05,0.441
